# An excerpt weighted towards active compounds, which were near 1.5% of everything screened.
# E coli Lon inh = inhibitors of E. coli Lon protease. P0A9M0. purified E. coli Lon protease, fluorescence polarization. inhibition, % at 7.94 µM. 360,000 tested, 0.42% active. AID 602123; in the data active = inhibition above about 13%, passing the limit was not always enough;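 also: 0% = enzyme with probe and DMSO and 100% = no enzyme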
# Target sequence (P0A9M0 whole entry, looked up): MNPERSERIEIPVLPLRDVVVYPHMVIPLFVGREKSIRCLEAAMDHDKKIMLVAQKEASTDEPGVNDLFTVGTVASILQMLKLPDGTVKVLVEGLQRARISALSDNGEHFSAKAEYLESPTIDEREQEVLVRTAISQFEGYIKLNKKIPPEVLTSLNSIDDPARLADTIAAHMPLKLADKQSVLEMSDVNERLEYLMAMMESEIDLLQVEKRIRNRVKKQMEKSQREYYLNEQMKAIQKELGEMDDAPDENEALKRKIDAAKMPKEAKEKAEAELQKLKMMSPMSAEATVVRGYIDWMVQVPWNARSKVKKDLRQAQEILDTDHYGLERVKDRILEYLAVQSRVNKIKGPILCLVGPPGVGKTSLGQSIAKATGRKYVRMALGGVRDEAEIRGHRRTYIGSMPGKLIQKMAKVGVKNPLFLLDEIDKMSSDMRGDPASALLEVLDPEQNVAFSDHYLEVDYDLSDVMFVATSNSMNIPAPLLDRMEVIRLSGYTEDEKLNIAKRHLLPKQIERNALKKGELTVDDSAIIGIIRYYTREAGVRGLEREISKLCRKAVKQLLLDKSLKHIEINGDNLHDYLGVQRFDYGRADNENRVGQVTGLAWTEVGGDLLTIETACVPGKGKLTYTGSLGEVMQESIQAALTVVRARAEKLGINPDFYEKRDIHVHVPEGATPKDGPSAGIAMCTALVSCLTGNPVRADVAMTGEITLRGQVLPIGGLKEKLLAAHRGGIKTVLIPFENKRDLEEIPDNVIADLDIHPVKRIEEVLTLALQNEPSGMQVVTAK
# Bcl-xL primary = blocks human Bcl-xL binding to Bim BH3 peptide; Q07817; inhibition, % at 10.9 µM; 320,000 tested, 0.7% active; GST-Bcl-xL / FITC-Bim BH3 peptide fluorescence polarization;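 active = inhibition above the mean of all tested compounds plus 3 SD, cutoff set per campaign, cut at about 30% in these data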;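 also: 0% = DMSO wells and 100% = unlabeled Bim-BH3 peptide competitor; inhibitors lower millipolarization by displacing the labeled peptide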
# EBV gp42 inh = EBV gp42 inhibition; inhibition, % (tested at 21.74 µM); Fluorescence polarization binding assay, mP read-out; 220,000 tested, 0.42% active; Q1HVG2; in the data active = inhibition above about 50%
# MCL1-BIM inh = MCL1-BIM-BH3 interaction inhibition (human) | Q07820 | GST-MCL1 / FITC-Bim-BH3 fluorescence polarization | inhibition, % at 10.9 µM | 320,000 tested, 0.68% active | AID 2057;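 active = inhibition above the mean inhibition of all tested compounds plus 3 SD, set per campaign, cut at about 40% in these data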;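 also: 0% = DMSO wells and 100% = unlabeled Bim-BH3 peptide control; higher means more loss of mP so more displacement of Bim peptide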
# GLD-1 TGE inh = GLD-1-TGE RNA interaction inhibition (C. elegans) | Q17339 | purified GLD-1 + fluorescein TGE RNA, fluorescence polarization | inhibition, % at 5.96 µM | 320,000 tested, 0.44% active | AID 2280;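 active = percent inhibition above a per-plate cutoff, the plate mean of test compounds plus 3 SD, cut at about 30% in these data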;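 also: 0% = DMSO wells with GLD-1 and probe and 100% = wells lacking GLD-1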
# MEX-5 binding = C. elegans MEX-5 TCR-2 RNA binding activity; activity score (negative = inhibition of binding), % at 10 µM; Q9XUB2; MEX-5/FITC-TCR2 RNA binding, fluorescence polarization; active compounds read low; AID 1832; 300,000 tested, 0.38% active;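 active = inhibition past about -25% in most replicates, and total fluorescence under double the plate's negative control median, limit read from the data; inconclusive = replicates evenly split on the limit, or fluorescence at least double controls; inactive = too little inhibition in most replicates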;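 also: 0% = DMSO and -100% = 5 µM competing unlabeled TCR2 RNA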
# Bcl-xL conf = counter-screen for MCL1 inhibitors: confirmation of human Bcl-xL inhibitors; shares compounds with MCL1-BIM inh; GST-Bcl-xL / FITC-Bim BH3 peptide FP binding; inhibition, % at 10.9 µM; 1,700 tested, 54% active;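 active = inhibition above a cutoff equal to the mean inhibition of all tested compounds plus 3 SD, cut at about 30% in these data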;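 also: 0% = DMSO wells and 100% = unlabeled Bim BH3 control peptide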
# MCL1 inh confirm = MCL1-BIM-BH3 interaction inhibition, confirmation. shares compounds with MCL1-BIM inh. GST-MCL1 / FITC-Bim-BH3 fluorescence polarization. inhibition, % at 10.9 µM. 1,700 tested, 61% active. AID 2168;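 active = inhibition above the average of all tested compounds plus 3 SD, cut at about 40% in these data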;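 also: 0% = DMSO wells and 100% = unlabeled Bim-BH3 control peptide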
# The depositor's hits bear a star; ? = inconclusive; nt = not tested or not shown; + = active, no number.
SMILES,E coli Lon inh,Bcl-xL primary,EBV gp42 inh,MCL1-BIM inh,GLD-1 TGE inh,MEX-5 binding,Bcl-xL conf,MCL1 inh confirm
NC(=S)NNC(=O)c1cccc(Cl)c1,-1,2,0,2,4,-3,nt,nt
N#C/C(=C\c1ccc[nH]1)C(=O)Nc1ccccc1Cl,-6,52*,nt,47*,12,1,26,33
Nc1ccc(-c2c3ccc(=O)cc-3oc3cc(O)ccc23)cc1C(=O)O,-117,106*,nt,118*,64*,?,104*,112*
CN(C)c1ccc(O)c2c1CC1CC3[C@@H](N(C)C)C(=O)C(C(N)=O)=C(O)[C@]3(O)C(=O)C1=C2O (some centres undefined),-6,15,-3,61*,3,-14,26,67*
COc1ccccc1/C=c1\sc2nc(-c3ccco3)nn2c1=O,-9,21,-11,60*,0,-7,24,52*
C/C(CC(=O)NC12CC3CC(CC(C3)C1)C2)=N\NC(=O)c1cnccn1,-9,6,-4,13,-7,-1,nt,nt
O=C(O)C(C(=O)/C=C/c1ccco1)=C1SCCS1,-8,26,1,51*,4,3,23,56*
CCC12CSc3nc(Cl)ccc3N1C(=O)C(=O)N2C (centres undefined),-3,nt,-5,nt,nt,0,nt,nt
CCOCCCn1c(=NC(=O)c2cccnc2)c(C(=O)OCC)cc2c(=O)n3ccccc3nc21,-12,10,-3,15,-4,1,nt,nt
CCCC1OC23CCCCC2C(C#N)(C(=N)O3)C1(C#N)C#N (centres undefined),14,55*,-19,56*,55*,0,17,16
COc1ccc(NC(C)=O)cc1NC(=O)CSc1nnc(-c2ccncc2)n1C,8,5,-3,3,6,4,nt,nt
COc1cccc(C2=CC(=O)CC(C)(C)C2)n1,-4,4,nt,7,-4,-2,nt,nt
CC(Sc1nnc(-c2ccncc2)n1-c1ccc(F)cc1)C(=O)NC1CC1 (centres undefined),-10,6,nt,-2,13,nt,nt,nt
O=C1/C(=C/C=C/c2ccco2)SC(=S)N1c1ccc(O)cc1,-24,14,9,28,-10,-1,nt,nt
Cc1oc2cc(O)ccc2c(=O)c1-c1ccccc1,0,6,-12,9,5,-2,nt,nt
CN1CCN(C(c2ccc(Cl)cc2)c2cc(Cl)c3cccnc3c2O)CC1 (centres undefined),-5,18,nt,43*,8,-11,36*,95*
O=C1/C(=C\c2cc(Br)cc(Br)c2O)SC(=S)N1Cc1ccccc1,-56,21,nt,51*,-12,-2,24,49*
Cc1cccc(C)c1NC(=O)CNC(=O)CN1C(=O)NC2(CCc3ccccc32)C1=O (centres undefined),-17,-9,nt,-15,-1,nt,nt,nt
Cc1nn(-c2ccccc2)c(Cl)c1/C=N/NC(=O)CCNc1n[nH]c(=O)[nH]c1=O,nt,3,-4,4,4,-1,nt,nt
Nc1ccc(O)c(-c2nc3ccccc3s2)c1,-11,51*,21,61*,16,-5,37*,38
COc1cc(/C=C/C(=O)CC(=O)/C=C/c2ccc(O)c(OC)c2)ccc1O,-409,18,10,57*,-108,3,5,-24
O/C=c1\ccc2cccc3nc(C(F)(F)F)nc1c23,-88,86*,nt,94*,37*,?,118*,133*
COc1cc(/C=C2\N=C(c3ccccc3)OC2=O)ccc1OCc1c(C)no[n+]1[O-],-2,-1,24,7,8,-1,nt,nt
CCn1c2ccccc2c2cc(NC(=O)CNCc3ccccc3OC)ccc21,3,4,nt,2,6,-2,nt,nt
N#Cc1c(NC(=O)c2ccco2)sc2c1CCC2,-18,21,nt,56*,6,-1,25,36
SMILES,E coli Lon inh,Bcl-xL primary,EBV gp42 inh,MCL1-BIM inh,GLD-1 TGE inh,MEX-5 binding,Bcl-xL conf,MCL1 inh confirm
CCOCCCn1c(=S)[nH]c2cc(C(=O)N3CCN(C)CC3)ccc2c1=O,-7,0,-6,2,0,-1,nt,nt
CSc1ccc(C2NC(=O)c3c(sc4c3CCN(C)C4)N2)cc1 (centres undefined),-164,-11,-16,39,-79,-2,nt,nt
CC(=O)Nc1cccc(-c2ccnc3c2CC(C)(C(=O)NCc2ccncc2)O3)c1 (centres undefined),-1,nt,nt,nt,nt,nt,nt,nt
c1ccc(Nc2cccc(Nc3ccccc3)c2)cc1,-4,6,16,5,-3,-2,nt,nt
COc1cc([N+](=O)[O-])cc(/C=C2/SC(=S)N(Cc3ccccc3)C2=O)c1O,-30,49*,nt,73*,0,-16,70*,80*
COc1cc(C2C(C#N)=C(N)Oc3n[nH]c(-c4cccnc4)c32)ccc1OCC(N)=O (centres undefined),-7,3,7,2,2,-2,nt,nt
COc1ccc(CCNc2nc3ccccc3n3nnnc23)cc1OC,-30,54*,3,55*,16,-1,29,30
O=C(c1ccco1)N1CCN(CCCCN2C(=O)c3ccccc3C2=O)CC1,-6,6,-8,8,-5,-1,nt,nt
COc1cc(NC(=S)N2CCN(CCO)CC2)cc(OC)c1,-6,73*,nt,82*,4,1,18,30
CN=c1scc(C)n1/N=C/c1ccc(O)c(O)c1O,12,22,-12,58*,18,-32*,79*,121*
O=C(Nc1ccc(Nc2ccncc2)cc1)c1ccc(Nc2ccnc3ccc([N+](=O)[O-])cc23)cc1[N+](=O)[O-],-2,-3,17,43*,-7,-1,13,27
CS(=O)(=O)Nc1ccc(C(=O)NCCSCc2ccccc2)cc1,-5,2,2,3,11,2,nt,nt
O=c1cc(-c2ccc(O)c(O)c2)oc2c1ccc1ccccc12,-9,4,nt,45*,3,nt,18,45*

# Assay outcomes: PubChem, several laboratories
